What all share (assay): NCI-60 one-dose screen, 48 h (100 = growth as untreated, 0 = no growth, -100 = all killed)
In one assay the test system is HCT-15 colon. The conditions noted are these: 10 µM unless noted.
Another assay concerns HT29 colon. The following applies: 10 µM unless noted.
The subject of a further assay is SNB-19 CNS. The conditions noted are these: 10 µM unless noted.
The subject of the next assay is U251 CNS. The conditions noted are these: 10 µM unless noted.
The next assay has as its system PC-3 prostate. The conditions noted are these: 10 µM unless noted.
The test system of a further assay is SK-MEL-5 melanoma. The conditions noted are these: 10 µM unless noted.
Another assay deals with UACC-62 melanoma. The conditions noted are these: 10 µM unless noted.
Another assay has as its system LOX IMVI melanoma. The conditions noted are these: 10 µM unless noted.
For another assay, the system named is SK-MEL-28 melanoma. The following applies: 10 µM unless noted.
Another assay deals with SK-MEL-2 melanoma. The following applies: 10 µM unless noted.
A further assay deals with SN12C renal. The conditions noted are these: 10 µM unless noted.
In another assay the test system is UO-31 renal. The following applies: 10 µM unless noted.
In the next assay the test system is TK-10 renal. The conditions noted are these: 10 µM unless noted.
The test system of a further assay is ACHN renal. The following applies: 10 µM unless noted.
The subject of the next assay is CAKI-1 renal. The conditions noted are these: 10 µM unless noted.
Another assay relates to A498 renal. The conditions noted are these: 10 µM unless noted.
The subject of another assay is CCRF-CEM leukemia. The following applies: 10 µM.
The subject of a further assay is MOLT-4 leukemia. The following applies: 10 µM unless noted.
The next assay concerns EKVX NSCLC. The conditions noted are these: 10 µM.

The structures appear in SMILES notation. Compounds without any hit were thinned out: in the full panel of roughly 83,000, 20% have a hit.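 Testing used 96-well plates and a 48-hour single-concentration exposure. Example: -40 means 40% of the starting cells died.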 Values without a mark were called inactive. The source made the active and inactive calls. The calls were made as follows: active = growth percent below 10; inactive = the rest.

On to `Oc1ccc(Br)cc1/C=N/NC(=S)NC12CC3CC(CC(C3)C1)C2`, for which the growth is 9.35% (active) in the assay with HCT-15 colon; -16.7% (active) in the assay with HT29 colon; 45.3% with SNB-19 CNS; 5.5% (active) in the assay on U251 CNS; -19% (active) with PC-3 prostate; 28.6% in the assay on SK-MEL-5 melanoma. Besides, the growth in the assay on UACC-62 melanoma was 30.1%; in the assay with LOX IMVI melanoma, -76% (active); with SK-MEL-28 melanoma it was 51.2%; in the assay on SK-MEL-2 melanoma, 48.2%; in the assay with SN12C renal it was 20.1%; in the assay with UO-31 renal it was -2.23% (active). Also, the growth in the assay on TK-10 renal was 27.9%; in the assay with ACHN renal, 2.67% (active); with CAKI-1 renal it was -35.3% (active); in the assay on A498 renal, 53.3%; in the assay on CCRF-CEM leukemia, -21.1% (active); in the assay on MOLT-4 leukemia it was 1.75% (active).
With `CC(=O)N1CCN(CCNC(=O)n2cc(-c3ccncc3)c(-c3cc(O)cc(Cl)c3)n2)CC1`, the growth is 51.1% in the assay with HCT-15 colon; 21.7% with HT29 colon; 106% with SNB-19 CNS; 80.1% in the assay with U251 CNS; 114% with PC-3 prostate; 63.6% with SK-MEL-5 melanoma. The growth is 27.8% with UACC-62 melanoma; 68.3% with LOX IMVI melanoma; 31.4% in the assay on SK-MEL-28 melanoma; 112% in the assay with EKVX NSCLC; 94.4% with SN12C renal; 72.9% in the assay on UO-31 renal. Moreover, the growth in the assay with TK-10 renal was 62.5%; in the assay with ACHN renal, 76.9%; in the assay on CAKI-1 renal, 99%; in the assay with A498 renal it was 93.1%; in the assay on CCRF-CEM leukemia, 71.6%; in the assay on MOLT-4 leukemia it was 67.3%.
Regarding `COc1cccc(NC(=O)NCCNc2nccc(-c3c(-c4ccc(F)cc4)nc4sccn34)n2)c1`, the growth with HCT-15 colon is 56.4%; in the assay on HT29 colon it was 39.8%; in the assay on SNB-19 CNS it was 86.3%; in the assay with U251 CNS, 77.6%; in the assay on PC-3 prostate it was 89.9%; in the assay on SK-MEL-5 melanoma, 61.6%. Besides, the growth is 68.2% with UACC-62 melanoma; 72.6% in the assay on LOX IMVI melanoma; 92.2% in the assay with SK-MEL-28 melanoma; 98.6% with EKVX NSCLC; 72.8% with SN12C renal; 52.4% in the assay on UO-31 renal. Besides, the growth with TK-10 renal was 76.2%; in the assay with ACHN renal, 44.9%; with CAKI-1 renal, 93.4%; with A498 renal, 77.1%; in the assay on CCRF-CEM leukemia, 67.5%; in the assay with MOLT-4 leukemia, 77.8%.
Take `COC(=O)C(C(=O)OC)C(Br)C(Br)C(Br)c1ccccc1` (centres undefined): the growth with HCT-15 colon is 79.7%; in the assay with SNB-19 CNS, 100%; in the assay with U251 CNS, 94.8%; in the assay with PC-3 prostate, 101%; in the assay with SK-MEL-5 melanoma, 91.5%; in the assay on UACC-62 melanoma, 80.9%. Further, the growth was -16% (active) in the assay on LOX IMVI melanoma; 106% in the assay on SK-MEL-28 melanoma; 97.9% with SN12C renal; 77.7% in the assay on UO-31 renal; 17.9% with ACHN renal; 116% in the assay on A498 renal. Besides, the results for the growth in the assay with CCRF-CEM leukemia and in the assay with MOLT-4 leukemia were -28.9% (active) and 63.8%, respectively.
In the case of `COc1ccc2c(c1)cn1c3ccc(O)cc3[nH]c(=O)c21`, the growth in the assay with HCT-15 colon was 2.24% (active); in the assay with HT29 colon, -43.1% (active); in the assay on SNB-19 CNS, 21.7%; with U251 CNS, 10.5%; with PC-3 prostate, 11%; in the assay with UACC-62 melanoma, 39%. Besides, the growth was 3.95% (active) in the assay with LOX IMVI melanoma; 27.9% in the assay with SK-MEL-28 melanoma; 47.9% in the assay on EKVX NSCLC; 40.2% with SN12C renal; 23.3% in the assay with UO-31 renal; 13% in the assay with TK-10 renal. The growth in the assay on ACHN renal is 14.8%; in the assay with CAKI-1 renal, 22.2%; with A498 renal, 40.7%; in the assay with CCRF-CEM leukemia it was 18.5%; in the assay on MOLT-4 leukemia, 19.2%.
In the case of `CC[C@H](Nc1ncnc2nc[nH]c12)c1nc2cccc(NCc3ccc(C(=O)NO)nc3)c2c(=O)n1-c1ccccc1`, the growth was 97.1% in the assay on HCT-15 colon; 66.6% in the assay on HT29 colon; 26% in the assay with SNB-19 CNS; 23.6% with U251 CNS; 23% in the assay with PC-3 prostate; 80.2% with SK-MEL-5 melanoma. In addition, the growth with UACC-62 melanoma was 20.5%; in the assay with LOX IMVI melanoma, 23.1%; in the assay on SK-MEL-2 melanoma, 55.6%; in the assay with EKVX NSCLC, 77.1%; with SN12C renal, 38.9%; in the assay on UO-31 renal it was 87.1%. Also, the growth is 58.9% in the assay on TK-10 renal; 97% with ACHN renal; 54.2% in the assay on A498 renal; 19.6% with CCRF-CEM leukemia; 15% in the assay on MOLT-4 leukemia.
In the case of `CC(=O)N(N=O)c1ccc([N+](=O)[O-])cc1Cl`, the growth is 54.6% in the assay on HCT-15 colon; 89.7% in the assay with HT29 colon; 58.6% with SNB-19 CNS; 57.8% with U251 CNS; 47.4% in the assay on PC-3 prostate; 18.6% in the assay on SK-MEL-5 melanoma. Besides, the growth in the assay with UACC-62 melanoma is 27.9%; in the assay on LOX IMVI melanoma, 72.7%; in the assay with SK-MEL-28 melanoma, 68.5%; in the assay on SK-MEL-2 melanoma, 73.1%; in the assay with SN12C renal, 47.4%; in the assay with UO-31 renal it was 57.3%. The growth with TK-10 renal was 130%; in the assay with ACHN renal, 58.9%; with CAKI-1 renal, 100%; in the assay with CCRF-CEM leukemia, 46.8%; in the assay on MOLT-4 leukemia, 58.4%.
On to `Cn1c2c(cc(S(=O)(=O)c3ccccc3)c1=O)CCc1c-2cnn1-c1ccc(Cl)cc1`, for which the growth was 39.5% with HCT-15 colon; 16.8% in the assay with HT29 colon; 20.7% in the assay on U251 CNS; 28.8% in the assay with PC-3 prostate; 6.71% (active) in the assay on SK-MEL-5 melanoma; 35.4% with UACC-62 melanoma. In addition, the growth in the assay on LOX IMVI melanoma is 6.82% (active); in the assay on SK-MEL-2 melanoma, -9.09% (active); with EKVX NSCLC, 5.95% (active); with UO-31 renal, -14.2% (active); with TK-10 renal, 34.6%; in the assay on ACHN renal it was 6.4% (active). Also, the growth is -14.5% (active) in the assay with A498 renal, 98.2% with CCRF-CEM leukemia and 57.5% in the assay with MOLT-4 leukemia.
Take `CC(=O)Oc1cc2ccccc2cc1C(C)C`: the growth is 99.1% in the assay with HCT-15 colon; 114% with HT29 colon; 112% in the assay on U251 CNS; 115% with PC-3 prostate; 101% in the assay on SK-MEL-5 melanoma; 116% with UACC-62 melanoma. For the same molecule, the growth was 109% with LOX IMVI melanoma; 113% with SK-MEL-28 melanoma; 85.7% in the assay on SK-MEL-2 melanoma; 111% in the assay on SN12C renal; 88.7% in the assay on UO-31 renal; 97.4% in the assay with ACHN renal. The values for the growth with CAKI-1 renal, in the assay on A498 renal and in the assay on MOLT-4 leukemia were 106%, 81% and 109%, respectively.
With `O=c1[nH]c(=S)[nH]c(O)c1/C=C1\C=Nc2ccccc21`, the growth in the assay on HCT-15 colon was 56.2%; in the assay on HT29 colon, 58.6%; with U251 CNS, 24%; in the assay on PC-3 prostate, 61.7%; in the assay on SK-MEL-5 melanoma it was 75.8%; with LOX IMVI melanoma, 67%. Further, the growth in the assay with SK-MEL-28 melanoma is 96.8%; in the assay with SK-MEL-2 melanoma, 128%; with EKVX NSCLC, 75.1%; in the assay on UO-31 renal it was 31.1%; in the assay on TK-10 renal it was 86.9%; with ACHN renal, 82.5%. Moreover, the values for the growth in the assay with CAKI-1 renal, with CCRF-CEM leukemia and with MOLT-4 leukemia were 27.3%, 4.02% (active) and 42.4%, respectively.

Values taken from PubChem BioAssay (NCI).
